In PubChem BioAssay (NCATS):
Inconclusive results are not listed. Active and inactive are the calls of the source. Unless noted, calls follow the shape of the dose curve; as a rule, active = well fitted curve in the direction sought with a large enough effect; inconclusive = small, poorly fitted or top-dose-only effect, or another doubt; inactive = no such curve, though single readings can be large; an effect the other way counts as inactive or inconclusive.

How the values were obtained:
[1] = qHTS assay for measurement of the activity of small molecule inhibitors on Zika virus induced Caspase-3 activity in human astrocytoma cells (AID 1224859); settings: SNB-19 ZIKV-induced caspase-3/7, luminescence, 6 h; series mostly up to 45.7 µM; also: potency is read from the fitted curve at half-maximal effect
Outline: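 Percent inhibition of virus-induced caspase-3/7 signal is calculated against uninfected and ZIKV-infected control cells. Cells are SNB-19, infected at 2 FFU/cell for 6 h after 1 h compound exposure.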

[2] = biological target: Atrial natriuretic peptide receptor 1 (Homo sapiens) (UniProt P16066); test: Natriuretic polypeptide receptor (hNpr1) antagonism - Pilot screen (AID 1347049; calls by dose curve;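 also: agonist-evoked cGMP luminescence read 20 min after hNppA addition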); settings: hNpr1 cells, antagonist mode cGMP read-out; series mostly up to 57.5 µM
Outline: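 cGMP-sensor HEK293/hNpr1 cells, 1500/well, plated overnight at 37C. 2% GloSensor reagent, 2 h RT. Compound (23 nL pin transfer) 30 min RT, baseline luminescence pre-read. 0.1 nM hNppA, 20 min RT, post-read.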

[3] = NS1 protein of Zika virus - qHTS assay to identify small molecule inhibitors in human HEK 293 cells (AID 1347053); settings: HEK293 ZIKV MR766 infection, NS1 TR-FRET, 24 h; series mostly up to 46.1 µM; also: nearly all actives have a fitted effect of over 55% in size; also: potency is read from the fitted curve at half-maximal effect
Outline: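 Compound-treated (1 h pre-infection) HEK 293 cells infected with ZIKV MR766, MOI = 0.5; after 24 h at 37 C, NS1 read by TR-FRET; data normalized to uninfected and infected controls.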

[4] = biological target: T1, Tyrosine-protein phosphatase non-receptor type substrate 1 (Homo sapiens) + Leukocyte surface antigen CD47 (Homo sapiens) (UniProt P78324+Q08722); test: CD47-SIRPalpha protein protein interaction - LANCE assay qHTS validation (AID 1347057; active = well fitted curve in the direction sought with a large enough effect in the signal ratio, with a control signal flat, not every such curve was filed as active; the % refers to the signal ratio; also: potency is read from the fitted curve at half-maximal effect); settings: Recombinant CD47-His / biotin-SIRPalpha, TR-FRET ratio; series mostly up to 38.3 µM
Outline: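 Inhibition of soluble CD47/SIRPalpha ectodomain association by titrated compounds, measured as 665/615 nm time-resolved FRET ratio after sequential 30 min room-temperature incubations.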

[5] = biological target: T1, Tyrosine-protein phosphatase non-receptor type substrate 1 (Homo sapiens) + Leukocyte surface antigen CD47 (Homo sapiens); test: CD47-SIRPalpha protein protein interaction - HTRF assay qHTS validation (AID 1347058; active = well fitted curve in the direction sought with a large enough effect in the signal ratio, not every such curve was filed as active; the % refers to the signal ratio); settings: TR-FRET HTRF CD47-His / biotin-SIRPalpha binding, ratio 665/615; series mostly up to 38.3 µM
Outline: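 Soluble extracellular domains (6His-CD47, Avi-tag-biotinylated SIRPalpha) in PBS pH 7.4 with 0.05% IGEPAL CA-630. Compounds were preincubated 30 min at RT with CD47 and anti-His-Eu, then SIRPalpha and SAV-XL665 were added. TR-FRET 665/615 ratio.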

[6] = biological target: T1, Tyrosine-protein phosphatase non-receptor type substrate 1 (Homo sapiens) + Leukocyte surface antigen CD47 (Homo sapiens); test: CD47-SIRPalpha protein protein interaction - Alpha assay qHTS validation (AID 1347059); settings: AlphaScreen CD47-His/biotin-SIRPalpha binding, LOPAC; series mostly up to 38.3 µM;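 also: bead proximity luminescence from CD47 binding SIRPalpha after compound preincubation with SIRPalpha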
Outline: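 SIRPalpha-biotin 25 nM + cpd, 30 min RT, dark; add CD47-His 12.5 nM, 30 min; add Ni-NTA/SAV beads 10 ug/mL, 30 min; AlphaScreen. Buffer PBS pH 7.4 + 0.05% IGEPAL CA-630. Non-biotinylated SIRPalpha as control inhibitor.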

[7] = biological target: Atrial natriuretic peptide receptor 2 (Homo sapiens) (UniProt P20594); test: Natriuretic polypeptide receptor (hNpr2) antagonism - Pilot subtype selectivity assay (AID 1347050; calls by dose curve; also: potency is read from the fitted curve at half-maximal effect); settings: NPR2-expressing cells, cGMP antagonist-mode read-out; series mostly up to 38.3 µM
Outline: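 Luminescence from a genetically encoded cGMP luciferase biosensor in hNpr2-expressing HEK293 cells is read before and 20 min after adding 1 nM hNppC. Test compounds, in interplate 1:5 titrations, are added 30-50 min ahead of the agonist.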

[8] = biological target: Parathyroid hormone/parathyroid hormone-related peptide receptor (Homo sapiens) (UniProt Q03431); test: qHTS for PTHR1 Agonists: Optimization Screen against the NCGC LOPAC library (AID 1347079); settings: HEK293 GP2 PTHR1 GloSensor cAMP luminescence, 1 h; series mostly up to 57.1 µM;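 also: GloSensor cAMP luminescence in HEK-293 GP2 cells expressing human PTHR1 with IBMX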
Outline: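 Signal increase flags agonism. GP2 cells, derived from HEK-293, express human PTHR1 and a GloSensor cAMP construct.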

[9] = qHTS of pediatric cancer cell lines to identify multiple opportunities for drug repurposing: Primary screen for DAOY cells (AID 1347090); settings: DAOY medulloblastoma viability, CellTiter-Glo luminescence, 48 h; series mostly up to 46 µM; also: nearly all actives have a fitted effect of over 55% in size; also: potency is read from the fitted curve at half-maximal effect
Outline: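 Viability measured as metabolically active cells via CellTiter-Glo luminescence following 48 hours of compound exposure, 11-point dilutions in confirmatory testing. 500-1,000 cells/well plated 5 hours before dosing; controls were DMSO and 2.3 µM bortezomib.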

[10] = qHTS of pediatric cancer cell lines to identify multiple opportunities for drug repurposing: Primary screen for TC32 cells (AID 1347089); settings: TC32 Ewing sarcoma viability, CellTiter-Glo luminescence, 48 h; series mostly up to 45.8 µM; also: nearly all actives have a fitted effect of over 60% in size; also: potency is read from the fitted curve at half-maximal effect
Outline: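 Luminescent CellTiter-Glo read-out of metabolically active TC32 cells after 48 h compound exposure. Primary: MIPE 11-point, 0.78 nM–46 µM; NPC 8-point, 0.59 nM–46 µM. Confirmatory: 11-point dilutions.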

Measured: Potency

Atrial natriuretic peptide receptor 2 (Homo sapiens), sequence (P20594 whole entry, looked up): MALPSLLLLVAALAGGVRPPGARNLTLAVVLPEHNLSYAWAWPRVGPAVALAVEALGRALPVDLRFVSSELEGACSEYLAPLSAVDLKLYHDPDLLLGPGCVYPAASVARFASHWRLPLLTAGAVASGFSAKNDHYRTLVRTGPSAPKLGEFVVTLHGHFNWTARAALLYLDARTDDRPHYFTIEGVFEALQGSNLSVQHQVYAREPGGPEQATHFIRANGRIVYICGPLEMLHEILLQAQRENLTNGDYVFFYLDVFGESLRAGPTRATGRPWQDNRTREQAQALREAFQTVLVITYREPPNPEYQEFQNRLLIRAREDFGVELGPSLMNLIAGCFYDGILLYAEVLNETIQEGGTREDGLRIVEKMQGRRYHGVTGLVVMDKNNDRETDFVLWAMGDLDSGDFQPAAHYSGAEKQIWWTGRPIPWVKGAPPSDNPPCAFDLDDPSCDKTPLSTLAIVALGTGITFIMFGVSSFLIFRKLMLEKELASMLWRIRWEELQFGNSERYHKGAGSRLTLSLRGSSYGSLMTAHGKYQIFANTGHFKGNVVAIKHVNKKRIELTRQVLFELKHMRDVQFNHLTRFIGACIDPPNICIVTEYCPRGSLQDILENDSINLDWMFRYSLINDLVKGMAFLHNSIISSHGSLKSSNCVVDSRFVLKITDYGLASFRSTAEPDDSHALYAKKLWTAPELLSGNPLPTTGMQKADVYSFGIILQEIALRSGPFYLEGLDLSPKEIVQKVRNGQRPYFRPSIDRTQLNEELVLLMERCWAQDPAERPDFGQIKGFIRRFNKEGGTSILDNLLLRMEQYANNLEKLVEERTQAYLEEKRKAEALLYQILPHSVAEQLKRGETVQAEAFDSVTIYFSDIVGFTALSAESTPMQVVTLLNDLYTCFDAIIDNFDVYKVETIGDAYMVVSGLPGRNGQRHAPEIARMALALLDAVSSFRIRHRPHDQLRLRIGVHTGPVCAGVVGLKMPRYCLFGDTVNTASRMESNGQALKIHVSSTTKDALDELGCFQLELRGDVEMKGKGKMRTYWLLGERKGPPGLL
Atrial natriuretic peptide receptor 1 (Homo sapiens), sequence (P16066 whole entry, looked up): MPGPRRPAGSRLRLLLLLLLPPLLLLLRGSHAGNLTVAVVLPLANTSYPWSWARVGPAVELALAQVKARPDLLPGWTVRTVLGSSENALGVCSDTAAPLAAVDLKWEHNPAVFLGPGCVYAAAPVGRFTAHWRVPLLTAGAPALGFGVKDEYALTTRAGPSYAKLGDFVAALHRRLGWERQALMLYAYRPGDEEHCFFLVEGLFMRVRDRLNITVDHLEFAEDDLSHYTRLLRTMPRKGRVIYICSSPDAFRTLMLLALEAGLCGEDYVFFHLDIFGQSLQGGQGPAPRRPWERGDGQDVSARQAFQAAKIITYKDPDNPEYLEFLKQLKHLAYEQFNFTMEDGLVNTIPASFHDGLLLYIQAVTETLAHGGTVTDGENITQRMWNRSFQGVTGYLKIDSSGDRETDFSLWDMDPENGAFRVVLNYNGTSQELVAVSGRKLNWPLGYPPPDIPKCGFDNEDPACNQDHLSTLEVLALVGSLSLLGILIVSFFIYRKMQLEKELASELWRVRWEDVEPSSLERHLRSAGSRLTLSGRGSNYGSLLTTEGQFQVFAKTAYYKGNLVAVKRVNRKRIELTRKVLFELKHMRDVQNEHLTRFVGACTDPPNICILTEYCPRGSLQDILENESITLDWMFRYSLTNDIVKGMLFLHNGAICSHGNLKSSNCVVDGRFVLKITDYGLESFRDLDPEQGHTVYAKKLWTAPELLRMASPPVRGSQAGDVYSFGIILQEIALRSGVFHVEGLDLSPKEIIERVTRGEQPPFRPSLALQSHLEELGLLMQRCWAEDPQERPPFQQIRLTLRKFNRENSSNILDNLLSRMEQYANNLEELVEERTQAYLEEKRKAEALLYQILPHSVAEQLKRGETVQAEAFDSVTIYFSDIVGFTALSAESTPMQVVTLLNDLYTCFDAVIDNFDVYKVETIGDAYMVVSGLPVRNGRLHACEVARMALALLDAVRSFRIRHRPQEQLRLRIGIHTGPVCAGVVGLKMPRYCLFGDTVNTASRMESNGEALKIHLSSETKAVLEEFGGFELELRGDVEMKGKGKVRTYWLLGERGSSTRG
T1 sequence (P78324 whole entry, looked up, the tested form may be a part): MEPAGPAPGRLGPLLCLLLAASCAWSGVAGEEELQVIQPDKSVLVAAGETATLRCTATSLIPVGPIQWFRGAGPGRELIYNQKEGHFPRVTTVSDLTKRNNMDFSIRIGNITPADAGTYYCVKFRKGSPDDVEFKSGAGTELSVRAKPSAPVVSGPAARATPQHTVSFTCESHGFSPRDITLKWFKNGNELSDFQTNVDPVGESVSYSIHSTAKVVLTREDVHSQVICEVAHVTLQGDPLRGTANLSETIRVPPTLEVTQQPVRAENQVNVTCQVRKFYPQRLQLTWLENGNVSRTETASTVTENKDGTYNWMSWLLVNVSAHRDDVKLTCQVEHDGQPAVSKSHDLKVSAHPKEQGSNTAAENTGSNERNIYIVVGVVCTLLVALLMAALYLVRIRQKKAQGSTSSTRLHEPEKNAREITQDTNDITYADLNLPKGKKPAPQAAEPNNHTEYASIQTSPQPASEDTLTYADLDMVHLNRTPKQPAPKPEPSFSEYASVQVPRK
T1 sequence (Q08722 whole entry, looked up, the tested form may be a part): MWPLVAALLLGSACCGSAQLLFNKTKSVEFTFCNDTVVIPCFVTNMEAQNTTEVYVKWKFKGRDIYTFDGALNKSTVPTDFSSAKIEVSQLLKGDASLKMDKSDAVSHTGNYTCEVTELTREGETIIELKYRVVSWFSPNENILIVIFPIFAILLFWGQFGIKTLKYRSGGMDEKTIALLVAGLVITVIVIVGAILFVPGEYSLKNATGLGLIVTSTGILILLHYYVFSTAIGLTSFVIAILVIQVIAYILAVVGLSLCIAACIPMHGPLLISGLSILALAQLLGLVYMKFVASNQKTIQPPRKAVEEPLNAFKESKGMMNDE
Parathyroid hormone/parathyroid hormone-related peptide receptor (Homo sapiens), sequence (Q03431 whole entry, looked up): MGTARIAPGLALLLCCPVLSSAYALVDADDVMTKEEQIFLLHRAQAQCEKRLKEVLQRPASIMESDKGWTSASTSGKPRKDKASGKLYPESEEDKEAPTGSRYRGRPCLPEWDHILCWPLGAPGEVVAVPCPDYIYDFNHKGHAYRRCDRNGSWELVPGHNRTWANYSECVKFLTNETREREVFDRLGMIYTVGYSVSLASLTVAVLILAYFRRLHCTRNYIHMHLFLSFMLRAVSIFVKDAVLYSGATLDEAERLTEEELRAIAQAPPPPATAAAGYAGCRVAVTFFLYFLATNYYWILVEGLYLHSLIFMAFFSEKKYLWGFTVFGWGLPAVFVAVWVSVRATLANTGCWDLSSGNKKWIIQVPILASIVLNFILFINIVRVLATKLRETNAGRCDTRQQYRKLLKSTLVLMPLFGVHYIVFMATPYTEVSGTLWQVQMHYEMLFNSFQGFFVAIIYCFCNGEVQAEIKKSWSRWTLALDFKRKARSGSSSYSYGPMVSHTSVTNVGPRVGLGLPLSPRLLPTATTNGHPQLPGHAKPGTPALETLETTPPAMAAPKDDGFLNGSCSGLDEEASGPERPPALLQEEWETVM

COc1ccc2c(c1)CCC1C2CC[C@@]2(C)C1CC[C@@H]2NCCCCCCN1C(=O)CCC1=O (stereo partly specified)
inactive: [1] | [2] | [3] | [4] | [5] | [6]

O=C(O)CC1CCCc2ccccc2C1O (stereo unspecified)
not listed: [6] | [9] | [10]
inactive: all other assays above

Brc1c(Br)c(Br)c2n[nH]nc2c1Br
inactive: [1] | [2] | [7] | [4] | [5] | [6]

CC[C@@H](C)[C@H]1O[C@]2(CC[C@H]1C)C[C@@H]1C[C@@H](CC=C(C)[C@@H](O[C@H]3C[C@H](OC)[C@@H](O[C@H]4C[C@H](OC)[C@@H](O)[C@H](C)O4)[C@H](C)O3)[C@@H](C)C=CC=C3CO[C@@H]4[C@H](O)C(C)=C[C@@H](C(=O)O1)[C@]34O)O2
not listed: [3] | [9] | [10]
inactive: all other assays above

C=C[C@@H]1CN2CC[C@@H]1C[C@H]2[C@H](O)c1ccnc2ccc(OC)cc12
inactive: [1] | [2] | [7] | [3] | [8]

N.N.N.N.N.N.N.N.N.N.N.N.N.N.O.O.[Ru+4].[Ru+5].[Ru+5]
inactive: [1] | [2] | [7] | [3] | [8]

OC[C@H]1O[C@@H](n2cnc3c(Nc4ccccc4)ncnc32)[C@H](O)[C@@H]1O
inactive: [1] | [2] | [7] | [8]

NC(N)=NC(=O)c1nc(Cl)c(N2CCCCCC2)nc1N
not listed: [5] | [9] | [10]
inactive: all other assays above

C=C[C@H]1CN2CC[C@@H]1C[C@@H]2[C@@H](O)c1ccnc2ccc(OC)cc12
inactive: [1] | [2] | [7] | [3] | [8]

Cn1ncc(S(=O)(=O)Cc2ccccc2)c(Br)c1=O
inactive: [1] | [2] | [4] | [8]
active: [7] 11.7 µM

CC1CN(S(=O)(=O)c2cccc3cnccc23)CCN1 (stereo unspecified)
not listed: [7] | [9] | [10]
inactive: all other assays above

c1cnc2c(c1)ccc1cccnc12
active: [3] 7.08 µM
not listed: [6] | [9] | [10]
inactive: all other assays above

COc1ccccc1N1CCN(CCCCNS(=O)(=O)c2cccc3c(N(C)C)cccc23)CC1
inactive: [1] | [2] | [7] | [8]

CCCCCCCCCCCCCCCCCCNC(=O)OCC(COP(=O)([O-])OCC[n+]1ccsc1)OC (stereo unspecified)
inactive: [1] | [2] | [7] | [8]

CC(C)(C=O)Cc1cc(C(C)(C)C)c(O)c(C(C)(C)C)c1
not listed: [9] | [10]
inactive: all other assays above

CCCCCCCCCCCCCCCC(=O)OC(CC(=O)O)C[N+](C)(C)C (stereo unspecified)
not listed: [6] | [9] | [10]
inactive: all other assays above

C[C@@H](CN1CCC(Cc2ccccc2)CC1)[C@@H](O)c1ccc(O)cc1
not listed: [7] | [9] | [10]
inactive: all other assays above

O=C(O)CNC(=O)C(CS)Cc1ccccc1 (stereo unspecified)
inactive: [1] | [2] | [3] | [4] | [5]

OC[C@H]1O[C@@H](n2cnc3c(NC4CCCCC4)ncnc32)[C@H](O)[C@@H]1O
not listed: [7] | [9] | [10]
inactive: all other assays above

CSc1ccccc1N1CCN(CCCCCC(=O)NC2CCCc3ccccc32)CC1 (stereo unspecified)
inactive: [1] | [2] | [7] | [5] | [8]

CO/S(=N\S(=O)(=O)c1ccc(Cl)cc1)c1ccc([N+](=O)[O-])cc1 (stereo unspecified)
inactive: [1] | [2] | [7] | [8]

Cn1c(=O)c2[nH]c(-c3ccccc3)nc2n(C)c1=O
inactive: [1] | [2] | [7] | [3] | [8]

OCC1O[C@H]([S-])[C@H](O)[C@@H](O)[C@@H]1O.[Au+] (stereo partly specified)
inactive: [1] | [2] | [7]
active: [4] 5.85 µM

CC1(C)CCC=[N+]1[O-]
inactive: [1] | [2] | [7] | [4] | [5] | [8]

CN1C2CC(OC(=O)[C@H](CO)c3ccccc3)CC1C1OC12 (stereo partly specified)
inactive: [1] | [2] | [7] | [8]

O=C(Nc1ccccc1)c1cc([N+](=O)[O-])ccc1Cl
inactive: [1] | [2] | [7] | [3] | [4] | [6]

N[C@@H](CC(=O)O)C(=O)O
inactive: [1] | [2] | [7] | [3] | [8]

O=c1[nH]c2cc([N+](=O)[O-])c([N+](=O)[O-])cc2[nH]c1=O
inactive: [1] | [2] | [7] | [3] | [4] | [8]

Oc1cc2c(cc1O)CN(C(=S)NCCc1ccc(Cl)cc1)CCC2
inactive: [1] | [2] | [3] | [4] | [5] | [6]

CCCN(CC1CC1)c1nc(C)nc(Nc2c(Cl)cc(Cl)cc2Cl)c1Cl
inactive: [1] | [2] | [7] | [4] | [5] | [6]

NC(=O)C(=O)O
not listed: [9] | [10]
inactive: all other assays above

CC(=O)N[C@H](C(=O)O)C(C)(C)SN=O
not listed: [7] | [9] | [10]
inactive: all other assays above

NC[C@@H]1O[C@H](C23CC4CC(CC(C4)C2)C3)Cc2c1ccc(O)c2O
inactive: [1] | [2] | [4] | [5] | [8]

CCCCC/C=C\CC(O)/C=C/c1cccc(CC(O)CCCCO)n1 (stereo unspecified)
inactive: [1] | [7] | [8]

Clc1ccc(N2CCN(Cc3cc4ccccn4n3)CC2)cc1
inactive: [1] | [3] | [4] | [5] | [6] | [8]

Nc1ccc(O)c([N+](=O)[O-])c1
inactive: [1] | [3] | [9]

S=C(S)OC1CC2CC1C1CCCC21 (stereo unspecified)
inactive: [1] | [3] | [4] | [5] | [8]

C=CC(=O)c1ccc(CCCCCC)cc1
inactive: [1] | [8]

O=C(c1ccc(Cl)cc1)N1CCN(c2ccc([N+](=O)[O-])c3ncccc23)CC1
inactive: [1] | [3] | [4] | [8]

COc1ccnc2c1CCCCC2S(=O)c1nc2ccccc2[nH]1 (stereo unspecified)
inactive: [1] | [3] | [10] | [9]

NO
inactive: [1] | [2] | [3] | [8]

CCCCCCCC/C=C/C(=O)O
inactive: [1] | [3] | [10] | [9]

CN(C)CCC(c1ccc(Cl)cc1)c1ccccn1 (stereo unspecified)
inactive: [1] | [3]

CCOC(=O)C1=C(C)NC(C)=C(C(=O)OCC)C1c1c(F)c(F)c(F)c(F)c1F
inactive: [1] | [3] | [4] | [5] | [6] | [8]

COc1ccccc1N1CCN(CCN(C(=O)c2ccc(I)cc2)c2ccccn2)CC1
inactive: [1] | [8]

NC[C@H]1O[C@@H](n2cnc3c(N)ncnc32)[C@H](O)[C@@H]1O
inactive: [1] | [2] | [3] | [4] | [5] | [8]

COc1ccc(NC(=O)/C=C/c2ccc(Cl)cc2)cc1
active: [1] 5.62 µM
inactive: [3] | [4] | [6] | [8]

COC1=C(OC)C(=O)c2ccccc2C1=O
inactive: [1] | [2] | [3] | [4] | [8]

COc1cc(OC)c(/C=C2/C(=O)Nc3ccccc32)c(OC)c1
inactive: [1] | [3]

CCCCCCCCCCCCCCCCCC(=O)OC(CC(=O)O)C[N+](C)(C)C (stereo unspecified)
not listed: [2] | [9] | [10]
inactive: all other assays above

O=C(CCCCCN1CCN(c2ccccc2-c2ccccc2)CC1)NC1CCCc2ccccc21 (stereo unspecified)
inactive: [1] | [2] | [3] | [4] | [5] | [8]

COC(=O)Nc1nc2ccc(C(=O)C3CC3)cc2[nH]1
inactive: [1] | [3]
active: [10] 1.33 µM | [9] 1.06 µM

COc1ccccc1CNCCCCCCNCCCCCCCCNCCCCCCNCc1ccccc1OC
inactive: [1] | [2] | [3] | [4] | [5] | [8]
